19 compounds from PubChem BioAssay (NCATS) can be followed below.

Experiment [1] in a line: Primary qHTS for inhibitors of nuclear receptor binding SET domain protein 2 (NSD2) in an RCH-ACV wild type WT cells (2C) (AID 1645877). Further: nearly all actives have a fitted effect of over 70% in size. Further: potency means the concentration at half of the fitted maximal effect. On activity change, negative = cell killing: on the % scale 0 is the no-effect control and ±100 the full control effect. Background: qHTS replaces the single test concentration by a dilution series.
Experiment [2] deals with Glutathione peroxidase 1 (Homo sapiens) (UniProt P07203). The experiment in a line: Primary qHTS Assay for Inhibitors of Recombinant Selenoprotein Glutathione Peroxidase 1 (GPX1) (AID 1845191). Further: nearly all actives have a fitted effect of over 65% in size. On activity, negative = inhibition: on the % scale 0 is the no-effect control and ±100 the full control effect. The method, boiled down:
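NADPH consumption tracked by fluorescence at 340/450 nm between t=0 and t=15 min, room temperature. Final mix: 10 nM GPX1, 100 nM glutathione reductase, 1 mM GSH, 0.5 mM NADPH, 0.5 mM cumene hydroperoxide, 0.01% BSA; 30 min compound–enzyme preincubation.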

For experiment [3], the target named is Phospholipid hydroperoxide glutathione peroxidase GPX4 (Homo sapiens) (UniProt P36969). Put plainly: Primary qHTS Assay for Inhibitors of Recombinant Selenoprotein Glutathione Peroxidase 4 (GPX4) (AID 1845192). Further: nearly all actives have a fitted effect of over 65% in size. On activity change, negative = inhibition: series mostly up to about 50 µM; on the % scale 0 is the no-effect control and ±100 the full control effect. Put shortly: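 NADPH consumption followed by fluorescence at 340/450 nm, t=0 and after 15 min at room temperature. Reaction started with cumene hydroperoxide (0.5 mM final) after 30 min compound–GPX4 preincubation; final 200 nM GPX4, 100 nM GR, 1 mM GSH, 0.5 mM NADPH.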
Chain of Phospholipid hydroperoxide glutathione peroxidase GPX4 (Homo sapiens) (P36969 whole entry, looked up): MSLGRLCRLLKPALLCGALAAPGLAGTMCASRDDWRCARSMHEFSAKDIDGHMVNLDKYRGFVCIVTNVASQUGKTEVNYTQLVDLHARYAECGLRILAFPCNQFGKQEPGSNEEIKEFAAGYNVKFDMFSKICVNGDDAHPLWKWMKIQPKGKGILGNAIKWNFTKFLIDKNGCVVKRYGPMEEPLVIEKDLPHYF

The target of experiment [4] is Luciferin 4-monooxygenase (Photinus pyralis) (UniProt P08659). The experiment in a line: Primary firefly luciferase (FLuc) qHTS assay for identification of artifact compounds. (AID 1845220). Further: nearly all actives have a fitted effect of over 60% in size.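 On activity change, negative = inhibition: series mostly up to about 54 µM; plate controls were DMSO vehicle for no effect and no enzyme for full effect.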 Put shortly:
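Compounds sat 15 min at room temperature with 10 uM luciferin and 10 uM ATP (pH 7.6 Tris acetate). Firefly luciferase (10 nM final) was then added, and luminescence was read 5 min later. Data normalized to no-enzyme and DMSO controls were Hill-fitted.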

A short description of experiment [5]: Primary fluorescence-based thiol-reactive (MSTI) qHTS assay for identification of artifact compounds. (AID 1845221). Further: nearly all actives have a fitted effect of over 65% in size. Further: potency means the concentration at half of the fitted maximal effect.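 On activity change, negative = thiol reactive: series mostly up to about 54 µM; thiol-reactive compounds lower the probe fluorescence signal.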 Put shortly: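 Probe: MSTI 4 uM, PBS pH 7.4, 2% DMSO. Incubation 1 h, RT, light-protected. Readout fluorescence 525/598 nm.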
The subject of experiment [6] is Nanoluciferase (engineered Oplophorus gracilirostris luciferase). Put plainly: Primary Nanoluciferase (NLuc) qHTS assay for identification of artifact compounds. (AID 1845222).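 Further: series mostly up to about 54 µM; 0% = DMSO and -100% = no enzyme.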 Put shortly:
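Luminescence from secreted NLuc (filtered, 1:55-diluted S16 cell medium) read 5 min after Nano-Glo substrate; compounds preincubated 15 min, RT. Hill fits of inhibition normalized to DMSO and no-enzyme.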

Experiment [7] in a line: Primary redox qHTS assay for identification of artifact compounds. (AID 1845223).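 Further: 0% = DMSO and 100% = reference compound.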 Put shortly: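 Redox-cycling detection via DTT (250 uM final) oxidation coupled to Amplex Red (25 uM)/HRP (250 mU/mL) in HBSS. 15 min preincubation plus 30 min after DTT, room temperature. Ex/Em 525/598 nm; 4-parameter Hill fit against DMSO and 10 uM DA3003.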

Values without a mark were called inactive. Records with an inconclusive call do not appear. Calls of active or inactive are those of the source. The call rests on the fitted dose curve; in most records, active means well fitted curve in the direction sought with a large enough effect; inconclusive means small, poorly fitted or top-dose-only effect, or another doubt; inactive means no such curve, though single readings can be large; an effect the other way counts as inactive or inconclusive.

Chain of Glutathione peroxidase 1 (Homo sapiens) (P07203 whole entry, looked up): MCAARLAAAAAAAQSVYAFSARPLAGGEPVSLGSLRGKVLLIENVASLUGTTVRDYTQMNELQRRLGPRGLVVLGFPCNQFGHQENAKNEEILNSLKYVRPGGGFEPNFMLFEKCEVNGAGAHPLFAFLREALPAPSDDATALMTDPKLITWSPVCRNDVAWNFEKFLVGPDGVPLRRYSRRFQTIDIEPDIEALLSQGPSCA

`CCCC(=O)O[C@@H]1[C@@H]2[C@@H](OC(C)=O)[C@]3(C)C(=O)[C@H]4[C@@H](OC(C)=O)C(C)(C)C[C@H]4[C@]3(C)C(=O)[C@@]2(OC(C)=O)C[C@@H]1C`: the Potency entry in experiment [1], in experiment [2], in experiment [3], in experiment [4], in experiment [5] and in experiment [6] was “inactive” in each case.

Regarding `CCCC(=O)NCCc1csc(-c2ccc(Cl)cc2)n1`, the Potency in experiment [1] is 18.3 µM (active). In addition, the Potency result in experiment [2], in experiment [3], in experiment [4], in experiment [5] and in experiment [6] was “inactive” in each case.

On to `C=C1C[C@]23C[C@H]1CC[C@H]2[C@]1(C)CCC[C@@](C)(C(=O)O)[C@H]1[C@@H]3C(=O)O`, for which the Potency result in experiment [1], in experiment [2], in experiment [3], in experiment [4], in experiment [5] and in experiment [6] was “inactive” in each case.

For the compound `CC(C)(C)NCCCNC(=O)c1cccc(Br)c1`, the Potency result in experiment [1], in experiment [2], in experiment [3], in experiment [4], in experiment [5] and in experiment [6] was “inactive” in each case.

For the compound `CC1=CC2C(CC1OC1OC(CO)C(O)C(O)C1O)C(C)CC(=O)C2C(C)C` (configuration not stated), the Potency entry in experiment [1], in experiment [2], in experiment [3], in experiment [4] and in experiment [6] was “inactive” throughout. In addition, the Potency in experiment [5] is 3.69 µM (active).

For the compound `CC(=O)C1=C(C)N(c2cccc(C(F)(F)F)c2)C(=O)N[C@H]1c1ccc(C#N)nc1`, the activity change, negative = cell killing in experiment [1] is -17.1% [at 9.23 µM]. For the same compound, the Potency entry in experiment [2] and in experiment [3] was “inactive” each time. The activity change, negative = inhibition in experiment [4] was -8.43% [at 11.6 µM]. In addition, the activity change, negative = thiol reactive in experiment [5] was 33.4% [at 11.5 µM]. In addition, in experiment [6], the activity, negative = inhibition was -1.73% [at 11.6 µM].

Regarding `CC[C@H](C)[C@H](NC(=O)[C@H]([C@@H](C)CC)N(C)C(C)=O)C(=O)N[C@H](C(=O)N[C@@H](CC(C)C)C(=O)[C@@]1(C)CO1)[C@@H](C)O`, the Potency in experiment [1] is 0.0073 µM (active). In addition, the Potency entry in experiment [2], in experiment [3], in experiment [4], in experiment [5] and in experiment [6] was “inactive” each time.

Turning to `CC1OC(OC2C(O)C(OC3CCC4(C)C(CCC5(C)C4CC=C4C6CC(C)(COC7OC(CO)C(O)C(O)C7O)CC(O)C6(C)CCC45C)C3(C)C)OC(C(=O)O)C2O)C(O)C(O)C1OC1OCC(O)C(O)C1O` (configuration not stated), the activity change, negative = cell killing in experiment [1] was -2.6% [at 9.23 µM]. Further, the Potency result in experiment [2] and in experiment [3] was “inactive” throughout. In addition, the activity change, negative = inhibition in experiment [4] was 0.0325% [at 11.6 µM]. For the same compound, in experiment [5], the activity change, negative = thiol reactive is 24.3% [at 11.5 µM]. The activity, negative = inhibition in experiment [6] was -3.08% [at 11.6 µM].

For `CC(C)C(C#N)O[C@@H]1O[C@H](CO[C@@H]2O[C@@H](C)[C@H](O)[C@@H](O)[C@H]2O)[C@@H](O)[C@H](O)[C@H]1O` (some centres not stated), the Potency result in experiment [1], in experiment [2], in experiment [3], in experiment [4], in experiment [5] and in experiment [6] was “inactive” throughout.

With `CCCC(=O)C1CCN(c2ncnc3c2CN(C(=O)c2ccc(-c4ccccc4)cc2)CC3)CC1`, the Potency in experiment [1] was 20.5 µM (active). For the same compound, the Potency result in experiment [2], in experiment [3], in experiment [4], in experiment [5] and in experiment [6] was “inactive” each time.

In the case of `CC1(C)CC[C@]2(C(=O)O[C@@H]3O[C@H](CO[C@@H]4O[C@H](CO)[C@@H](O)[C@H](O)[C@H]4O[C@@H]4O[C@H](CO)[C@H](O)[C@H](O)[C@H]4O)[C@@H](O)[C@H](O[C@@H]4O[C@H](CO)[C@@H](O)[C@H](O)[C@H]4O)[C@H]3O)CC[C@]3(C)C(=CCC4[C@@]5(C)CC[C@H](O[C@@H]6OC[C@@H](O)[C@H](O)[C@H]6O)[C@@](C)(C(=O)O)C5CC[C@]43C)[C@@H]2C1` (some centres not stated), the activity change, negative = cell killing in experiment [1] is -8.76% [at 9.23 µM]. Further, the outcome in experiment [2] was “inactive [at 9.52 µM]”; in experiment [3], “inactive [at 9.73 µM]”. Further, the activity change, negative = inhibition in experiment [4] is 3.08% [at 11.6 µM]. Moreover, the activity change, negative = thiol reactive in experiment [5] was 79.6% [at 11.5 µM]. Besides, the activity, negative = inhibition in experiment [6] is 0.986% [at 11.6 µM].

With `O=C(/C=C/c1ccc(O)cc1)N[C@@H](Cc1ccc(O)cc1)C(=O)O`, the Potency result in experiment [1], in experiment [2], in experiment [3], in experiment [4], in experiment [6] and in experiment [7] was “inactive” throughout. Besides, the Potency in experiment [5] was 7.36 µM (active).

On to `CN1CCC(Nc2nc(Nc3ccc(Oc4ccccc4)cc3)c3c(=O)[nH]cc(Br)c3n2)CC1`, for which the Potency in experiment [1] is 0.916 µM (active). Besides, the Potency result in experiment [2], in experiment [3], in experiment [4], in experiment [5], in experiment [6] and in experiment [7] was “inactive” throughout.

Turning to `CNS(=O)(=O)c1ccccc1Nc1nc(Nc2ccc(N3CCN(C)CC3)cc2OC)ncc1Cl`, the figures for the Potency in experiment [1] and in experiment [5] were 0.649 µM (active) and 2.38 µM (active), respectively. Further, the Potency entry in experiment [2], in experiment [3], in experiment [4], in experiment [6] and in experiment [7] was “inactive” throughout.

For `CN(C)C1CCN(C(=O)c2ccc(NC(=O)Nc3ccc(-c4nc(N5CCOCC5)nc(N5CCOCC5)n4)cc3)cc2)CC1`, in experiment [1], the Potency was 0.0332 µM (active). The Potency entry in experiment [2], in experiment [3], in experiment [4], in experiment [5], in experiment [6] and in experiment [7] was “inactive” throughout.

Consider `COc1c2ccoc2cc2oc(CO[C@@H]3O[C@H](CO)[C@@H](O)[C@H](O)[C@H]3O)cc(=O)c12`, for which the Potency entry in experiment [1], in experiment [2], in experiment [3], in experiment [4], in experiment [5] and in experiment [6] was “inactive” throughout. The Potency result in experiment [7] is “inactive”.

In the case of `CC1=CC(=O)CC(C)(CO)C1(O)/C=C/C(C)O[C@@H]1O[C@H](CO)[C@@H](O)[C@H](O)[C@H]1O` (some centres not stated), the Potency entry in experiment [1], in experiment [2], in experiment [3], in experiment [4], in experiment [6] and in experiment [7] was “inactive” each time. Also, the Potency in experiment [5] is 10.3 µM (active).

With `C=C(C(=O)O)C1CCC2(C)CCCC(C)(O)C2C1` (configuration not stated), the Potency result in experiment [1], in experiment [2], in experiment [3], in experiment [4], in experiment [6] and in experiment [7] was “inactive” throughout. Also, in experiment [5], the Potency was 21.2 µM (active).

Consider `CCn1cc(NC(=S)Nc2cc(Cl)ccc2OC)c(C(N)=O)n1`, for which the Potency entry in experiment [1], in experiment [2], in experiment [3], in experiment [4], in experiment [5] and in experiment [6] was “inactive” each time. Moreover, the Potency entry in experiment [7] is “inactive”.
